What all share (test): universal protein binding microarray (PBM); transcription factors of Arabidopsis thaliana; high values mean tight binding
In one test the target is T1, GST-ANAC092(1-176) (Arabidopsis thaliana, UniProt Q9FKA0 1-176).
T1 sequence: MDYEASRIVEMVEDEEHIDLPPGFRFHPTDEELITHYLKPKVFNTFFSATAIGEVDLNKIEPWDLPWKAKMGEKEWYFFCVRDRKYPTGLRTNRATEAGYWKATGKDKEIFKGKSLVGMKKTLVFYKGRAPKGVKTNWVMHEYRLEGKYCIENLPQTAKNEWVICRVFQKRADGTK
The conditions noted are these: protein: recombinant; tags: GST; chain copies: 2; dsDNA, one strand shown. Summed up: (§1)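 Binding is expressed as the normalised enrichment score (E-score). Proteins carrying a GST tag, whether NAC-domain, full-length or DNA-binding-domain forms, were induced in cells, and zinc acetate was added for zinc-finger proteins. After purification on glutathione–Sepharose 4B and quantification by A280 or anti-GST western blot, each was applied in duplicate at 200 to 500 nM final to custom all-10-mer Agilent 4 × 180K arrays made double-stranded by primer extension. Gapped and ungapped 8-mers were scored.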

The target of another test is T2, GST-ANAC019 NAC domain (Arabidopsis thaliana, UniProt Q9C932 14-162).
T2 sequence: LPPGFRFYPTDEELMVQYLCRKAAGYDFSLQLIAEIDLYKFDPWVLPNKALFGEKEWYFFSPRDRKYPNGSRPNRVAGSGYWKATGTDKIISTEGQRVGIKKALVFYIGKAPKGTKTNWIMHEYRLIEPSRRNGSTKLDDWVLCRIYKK
The conditions noted are these: protein: recombinant; tags: GST; chain copies: 2; dsDNA, one strand shown. Summed up:
as §1

In a further test the target is T3, GST-ANAC055(1-171) (Arabidopsis thaliana, UniProt Q9LDY8 1-171).
T3 sequence: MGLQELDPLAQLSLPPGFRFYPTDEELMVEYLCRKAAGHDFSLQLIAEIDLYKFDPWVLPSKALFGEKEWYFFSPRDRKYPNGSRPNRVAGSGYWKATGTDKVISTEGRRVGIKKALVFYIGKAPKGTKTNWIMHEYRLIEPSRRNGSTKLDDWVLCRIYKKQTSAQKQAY
The settings on record: protein: recombinant; tags: GST; chain copies: 2; dsDNA, one strand shown. Summed up:
as §1

A further test concerns the target T4, GST-ATAF1 NAC domain (Arabidopsis thaliana, UniProt Q39013 7-158).
T4 sequence: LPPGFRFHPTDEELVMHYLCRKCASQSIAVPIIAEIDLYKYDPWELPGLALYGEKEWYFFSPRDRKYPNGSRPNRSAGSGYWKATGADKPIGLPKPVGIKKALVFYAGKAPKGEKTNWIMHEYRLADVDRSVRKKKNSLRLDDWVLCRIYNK
The conditions noted are these: protein: recombinant; tags: GST; chain copies: 2; dsDNA, one strand shown. Summed up:
as §1

Test [1] deals with T5, GST-ANAC092(1-285) full length (Arabidopsis thaliana, UniProt Q9FKA0 1-285).
T5 sequence: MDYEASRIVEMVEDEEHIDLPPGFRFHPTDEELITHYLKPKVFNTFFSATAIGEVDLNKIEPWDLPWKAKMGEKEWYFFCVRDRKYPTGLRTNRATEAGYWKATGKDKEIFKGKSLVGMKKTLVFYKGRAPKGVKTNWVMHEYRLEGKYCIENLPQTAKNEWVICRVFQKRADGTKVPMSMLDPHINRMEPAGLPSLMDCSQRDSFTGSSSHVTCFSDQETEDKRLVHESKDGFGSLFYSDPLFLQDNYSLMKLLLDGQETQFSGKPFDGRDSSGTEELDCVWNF
The settings on record: protein: recombinant; tags: GST; chain copies: 2; dsDNA, one strand shown. In short, it runs like this:
as §1

Another test addresses T6, GST-NAP(1-166) (Arabidopsis thaliana, UniProt O49255 1-166).
T6 sequence: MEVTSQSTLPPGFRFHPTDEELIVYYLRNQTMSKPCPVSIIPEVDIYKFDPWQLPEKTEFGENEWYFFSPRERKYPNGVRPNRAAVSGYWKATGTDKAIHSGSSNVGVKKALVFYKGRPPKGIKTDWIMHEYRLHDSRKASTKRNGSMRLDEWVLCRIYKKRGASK
The settings on record: protein: recombinant; tags: GST; chain copies: 2; dsDNA, one strand shown. Summed up: as §1

The target of another test is T7, GST-NST2(1-184) (Arabidopsis thaliana, UniProt Q9M274 1-184).
T7 sequence: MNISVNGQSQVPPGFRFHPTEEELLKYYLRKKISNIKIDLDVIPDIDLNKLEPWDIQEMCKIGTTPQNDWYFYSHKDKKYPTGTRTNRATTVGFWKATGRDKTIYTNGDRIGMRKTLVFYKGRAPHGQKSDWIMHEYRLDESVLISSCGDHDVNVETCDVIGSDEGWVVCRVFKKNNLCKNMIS
The settings on record: protein: recombinant; tags: GST; chain copies: 2; dsDNA, one strand shown. Summed up: as §1

The target of a further test is T8, GST-SND1(1-203) (Arabidopsis thaliana, UniProt Q9LPI7 1-203).
T8 sequence: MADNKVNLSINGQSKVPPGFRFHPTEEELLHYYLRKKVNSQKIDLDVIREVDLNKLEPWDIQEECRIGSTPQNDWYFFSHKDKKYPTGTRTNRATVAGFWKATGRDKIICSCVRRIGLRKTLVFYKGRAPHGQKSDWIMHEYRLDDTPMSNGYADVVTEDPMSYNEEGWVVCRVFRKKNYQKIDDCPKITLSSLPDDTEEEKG
The settings on record: protein: recombinant; tags: GST; chain copies: 2; dsDNA, one strand shown. Summed up: as §1

The next test addresses T9, GST-VND3 NAC domain (Arabidopsis thaliana, UniProt Q9FH59 12-162).
T9 sequence: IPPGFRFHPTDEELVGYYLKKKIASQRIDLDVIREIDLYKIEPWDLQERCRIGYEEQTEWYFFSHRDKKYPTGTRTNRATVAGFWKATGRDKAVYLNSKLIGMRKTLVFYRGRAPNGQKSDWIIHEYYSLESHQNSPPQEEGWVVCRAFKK
The conditions noted are these: protein: recombinant; tags: GST; chain copies: 2; dsDNA, one strand shown. In short, it runs like this:
as §1

Another test addresses T10, GST-VND7 NAC domain (Arabidopsis thaliana, UniProt Q9C8W9 9-158).
T10 sequence: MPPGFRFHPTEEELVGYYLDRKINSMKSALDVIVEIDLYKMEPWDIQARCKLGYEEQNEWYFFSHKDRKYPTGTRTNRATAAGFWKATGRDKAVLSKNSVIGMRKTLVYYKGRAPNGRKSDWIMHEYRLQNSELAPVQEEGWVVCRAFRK
The conditions noted are these: protein: recombinant; tags: GST; chain copies: 2; dsDNA, one strand shown. In short, it runs like this:
as §1

A further test concerns the target GST-WRKY1(266-371) (Arabidopsis thaliana, UniProt Q9SI37 266-371). The conditions noted are these: protein: recombinant; tags: GST; dsDNA, one strand shown. In short, it runs like this:
as §1

Another test has as its target T11, GST-NTL8 NAC domain (Arabidopsis thaliana, UniProt Q9XIN7 14-156).
T11 sequence: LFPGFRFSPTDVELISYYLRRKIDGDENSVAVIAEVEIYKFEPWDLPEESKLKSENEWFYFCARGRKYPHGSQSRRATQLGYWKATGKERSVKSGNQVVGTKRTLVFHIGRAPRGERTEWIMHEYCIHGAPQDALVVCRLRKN
The settings on record: protein: recombinant; tags: GST; chain copies: 2; dsDNA, one strand shown. In short, it runs like this: as §1

Another test deals with GST-NTL6(1-168) (Arabidopsis thaliana, UniProt Q9SCK6 1-168). The conditions noted are these: protein: recombinant; tags: GST; chain copies: 2; dsDNA, one strand shown. In short, it runs like this:
as §1

These results are taken from article PMC4081100, “A DNA-binding-site landscape and regulatory network analysis for NAC transcription factors in Arabidopsis thaliana”.

Sequence of GST-WRKY1(266-371) (Q9SI37 266-371): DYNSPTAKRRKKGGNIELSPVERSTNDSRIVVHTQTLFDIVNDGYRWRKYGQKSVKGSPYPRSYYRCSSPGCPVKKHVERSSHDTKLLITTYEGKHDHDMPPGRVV
Sequence of GST-NTL6(1-168) (Q9SCK6 1-168): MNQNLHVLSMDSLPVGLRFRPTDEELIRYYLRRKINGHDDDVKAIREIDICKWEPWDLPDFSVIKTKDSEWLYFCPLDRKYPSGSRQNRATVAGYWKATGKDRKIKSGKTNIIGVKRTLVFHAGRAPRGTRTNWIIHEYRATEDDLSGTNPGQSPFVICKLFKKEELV

Regarding TACGTCAA, the binding signal is 0.363 E-score with GST-ANAC092(1-176); 0.216 E-score with GST-ANAC019 NAC domain; 0.194 E-score in the test with GST-ANAC055(1-171); 0.291 E-score in the test with GST-ATAF1 NAC domain; 0.417 E-score in test [1]; 0.241 E-score with GST-NAP(1-166). The binding signal is 0.341 E-score with GST-NST2(1-184); 0.44 E-score with GST-SND1(1-203); 0.23 E-score with GST-VND3 NAC domain; 0.205 E-score with GST-VND7 NAC domain; 0.402 E-score in the test with GST-WRKY1(266-371).

On to GACGTCAA, for which the binding signal came to 0.16 E-score in the test with GST-ANAC092(1-176); 0.0759 E-score with GST-ANAC055(1-171); 0.0728 E-score with GST-ATAF1 NAC domain; 0.19 E-score in test [1]; 0.122 E-score with GST-NAP(1-166); 0.0988 E-score with GST-NST2(1-184). Moreover, the binding signal with GST-SND1(1-203) stood at 0.139 E-score; with GST-VND3 NAC domain it was 0.126 E-score; in the test with GST-VND7 NAC domain, 0.0526 E-score; with GST-WRKY1(266-371) it was 0.436 E-score.

With CAAAGTCA, the binding signal in the test with GST-ANAC055(1-171) was 0.0622 E-score; in test [1], 0.0505 E-score; with GST-SND1(1-203) it was 0.0515 E-score; in the test with GST-VND3 NAC domain, 0.0817 E-score; in the test with GST-VND7 NAC domain, 0.0536 E-score; with GST-WRKY1(266-371), 0.454 E-score.

For CTTGCGTA, the binding signal amounted to 0.471 E-score with GST-ANAC092(1-176); 0.382 E-score in the test with GST-ANAC019 NAC domain; 0.306 E-score with GST-ANAC055(1-171); 0.317 E-score in the test with GST-ATAF1 NAC domain; 0.474 E-score in test [1]; 0.386 E-score with GST-NAP(1-166). Also, the binding signal turned out to be 0.332 E-score with GST-NST2(1-184); 0.0618 E-score in the test with GST-NTL8 NAC domain; 0.479 E-score with GST-SND1(1-203); 0.416 E-score in the test with GST-VND3 NAC domain; 0.394 E-score with GST-VND7 NAC domain; 0.0686 E-score with GST-WRKY1(266-371).

Regarding TACGTTAA, the binding signal in the test with GST-ANAC092(1-176) came out at 0.43 E-score; with GST-NTL6(1-168) it was 0.14 E-score; with GST-ANAC019 NAC domain it was 0.0653 E-score; with GST-ANAC055(1-171) it was 0.154 E-score; with GST-ATAF1 NAC domain, 0.243 E-score; in test [1], 0.432 E-score. In addition, the binding signal in the test with GST-NAP(1-166) was 0.12 E-score; in the test with GST-NST2(1-184), 0.321 E-score; in the test with GST-SND1(1-203), 0.462 E-score; in the test with GST-VND3 NAC domain it was 0.249 E-score; with GST-VND7 NAC domain, 0.173 E-score.

Turning to AAAGTCAT, the binding signal with GST-ATAF1 NAC domain amounted to 0.14 E-score; in test [1], 0.119 E-score; in the test with GST-NAP(1-166), 0.0502 E-score; with GST-NST2(1-184), 0.0576 E-score; in the test with GST-SND1(1-203), 0.162 E-score; in the test with GST-VND3 NAC domain, 0.0602 E-score. The binding signal was determined as 0.121 E-score in the test with GST-VND7 NAC domain and 0.428 E-score in the test with GST-WRKY1(266-371).

CTTGCGTC: the binding signal with GST-ANAC092(1-176) is 0.337 E-score; in the test with GST-ANAC019 NAC domain, 0.0715 E-score; in the test with GST-ANAC055(1-171) it was 0.0764 E-score; with GST-ATAF1 NAC domain it was 0.0507 E-score; in [1], 0.402 E-score; in the test with GST-NAP(1-166), 0.21 E-score. Further, the binding signal with GST-NST2(1-184) was found to be 0.106 E-score; in the test with GST-SND1(1-203), 0.162 E-score; with GST-VND3 NAC domain, 0.0748 E-score; in the test with GST-VND7 NAC domain it was 0.058 E-score; with GST-WRKY1(266-371), 0.0999 E-score.

With ACGTCTCC, the binding signal is 0.21 E-score with GST-ANAC092(1-176); 0.411 E-score with GST-ANAC019 NAC domain; 0.353 E-score with GST-ANAC055(1-171); 0.368 E-score with GST-ATAF1 NAC domain; 0.33 E-score in test [1]; 0.273 E-score in the test with GST-NAP(1-166). The binding signal with GST-NST2(1-184) worked out at 0.167 E-score; in the test with GST-NTL8 NAC domain, 0.052 E-score; with GST-SND1(1-203), 0.182 E-score; in the test with GST-VND3 NAC domain, 0.34 E-score; with GST-VND7 NAC domain, 0.322 E-score; with GST-WRKY1(266-371), 0.0802 E-score.
